system: Vero E6 infected with SARS-CoV-2; assay: inhibition of SARS-CoV-2 cytopathic effect; higher = more antiviral protection, active = above 15; conditions: 1 nM; 48 h

Row | SMILES | inhibition of SARS-CoV-2 cytopathic effect
1 | CCN(C)C(=O)Oc1cccc([C@H](C)N(C)C)c1 [rivastigmine] | -1.4% (inactive)
2 | CCO[C@@H](Cc1ccc(OCCc2ccc(OS(C)(=O)=O)cc2)cc1)C(=O)O [tesaglitazar] | -2.83% (inactive)
3 | O=C1C[C@@H](c2ccc(O)cc2)Oc2cc(O)ccc21 | -0.59% (inactive)
4 | O=C1OCCN1/N=C/c1ccc([N+](=O)[O-])o1 [furazolidone] | 2.49% (inactive)
5 | O=C1C=Cc2cc(Br)ccc2C1=O [bonaphthone] | -0.83% (inactive)
6 | CC(C)NNC(=O)c1ccncc1 [iproniazid] | 0.77% (inactive)
7 | CC1(C)S[C@@H]2[C@H](N3C(=O)[C@@H](c4ccccc4)NC3(C)C)C(=O)N2[C@H]1C(=O)O [hetacillin] | -0.32% (inactive)
8 | CC(C)(C#N)c1cc(Cn2cncn2)cc(C(C)(C)C#N)c1 [anastrozole] | -1.6% (inactive)
9 | CC[C@@H](CO)NC(=O)[C@@H]1C=C2c3cccc4c3c(cn4C)C[C@H]2N(C)C1 [methysergide] | -0.52% (inactive)
10 | Cc1ccc2c(c1CCC(=O)O)CC[C@@H](NS(=O)(=O)c1ccc(Cl)cc1)C2 [terutroban] | -4.39% (inactive)
11 | OCC(CO)N[C@H]1C[C@](O)(CO)[C@@H](O)[C@H](O)[C@H]1O [voglibose] | 0.63% (inactive)
12 | CN(C)CCCN1c2ccccc2Sc2ccccc21 [promazine] | 2.47% (inactive)
13 | CCCCOC(=O)c1ccc(N)cc1 [butamben] | 3.03% (inactive)
14 | COc1ccc2cc([C@H](C)C(=O)O)ccc2c1 [naproxen] | 3.38% (inactive)

Reference: the supplement of paper PMC13380429
